Test results published in PubChem BioAssay (EPA / NIEHS).
Some structures have more than one record in an assay (separate samples or runs), and their calls can disagree. Active and inactive are the calls of the source. The calls were made as follows: active = hit-call score of the fitted dose curve at least 0.9, where 1 is the maximum; inactive = score below 0.9.

Assay: ATG_NFI_CIS: Attagene CIS-FACTORIAL HepG2 Assay for human Nuclear Factor I (NFI) (AID 2282989)
Details: HepG2 cis-regulatory reporter, NFI response element transcription; actives raise or lower the signal
Description: ATG_CIS is a cell-based, multiplexed-readout assay that uses HepG2, a human liver cell line, with measurements taken at 24 hours after chemical dosing in a 24-well plate.ATG_NFI_CIS is one of 52 assay component(s) measured or calculated from the ATG_CIS assay. It is designed to make measurements of mRNA induction, a form of inducible reporter, as detected with fluorescence intensity signals by Reverse transcription polymerase chain reaction (RT-PCR) and Capillary electrophoresis technology.Data from the assay component ATG_NFI_CIS was analyzed into 1 assay endpoint. This assay endpoint, ATG_NFI_CIS, was analyzed with bidirectional fitting relative to DMSO as the negative control and baseline of activity. Using a type of inducible reporter, measures of mRNA for gain or loss-of-signal activity can be used to understand the reporter gene at the transcription factor-level as they relate to the gene NFIA. Furthermore, this assay endpoint can be referred to as a primary readout, because this assay has produced multiple assay endpoints where this one serves a reporter gene function. To generalize the intended target to other relatable targets, this assay endpoint is annotated to the dna binding intended target family, where the subfamily is nuclear factor I.
Human liver HepG2 cells are transiently transfected with multiple reporter transcription units (MRTUs) in 6-well plates using FuGene 6 reagent (Roche; 3 ml FuGene/1 mg DNA). The MRTU constructs are regulated by a cis-regulating element (promoter). […] A major difference between the CIS and TRANS system is that in CIS activities of endogenous TFs are measured, whereas the TRANS assay evaluates changes in activities of exogenous, chimeric NR-Gal4 proteins. […] At the end of 24 hour incubation, total RNA was isolated using TriZol reagent (Invitrogen). The isolated RNA is then reverse-transcribed using oligo(dT) primer and Mo-MLV reverse transcriptase (Invitrogen) with DNAse I (Ambion) treatment for 30 min. The one-tenth of the produced cDNA was amplified by PCR using Taq DNA polymerase (Invitrogen) and two reporter sequence-specific primers. The PCR products were fluorescently labeled by primer extension with 6-arboxyfluorescein (6-FAM) 5'-labeled reporter sequence-specific primer (2 min at 95 C, 20 s at 68 C and 10 min at 72 C) and these products were digested with 5U of HpaI (New England Biolabs) for 2h at 37 C. The fragments were purified using Qiaquick PCR columns (Qiagen), analyzed on an ABI 3130xL genetic analyzer (Applied Biosystems) with peak positions identified by using a set of X-rhodamine (ROX)-labeled MapMarker1000 molecular weight standards (BioVentures). The raw capillary electrophoresis data was processed using Attagraph software (Attagene).
With `NCc1cccc(CN)c1` the outcome was “inactive”. For `CC(=O)Nc1ccc(S(N)(=O)=O)cc1`, the outcome was “inactive”. With `O=C1c2ccccc2C(=O)c2c(O)c(O)cc(O)c21` the outcome was “inactive”. For `Cn1sccc1=O`, the AC50 was 163 µM (active). In the case of `CCCCC(CC)C(=O)OCCOCCOCCOCCOC(=O)C(CC)CCCC` (stereo not given), the outcome is reported as “inactive”. With `CCOCCOCC` the outcome was “inactive”. For `Brc1cc(Br)c(Oc2c(Br)cc(Br)c(Br)c2Br)cc1Br`, the outcome was “inactive”. In the case of `CCN(CC)CC`, the outcome is reported as “inactive”. For `COC(=O)C(F)(F)C(F)(F)C(F)(F)C(F)(F)C(F)(F)F`, the outcome was “inactive”. With `CCCCCCCCCCCC(=O)O` the outcome was “inactive”. With `N=C(N)c1ccc(OCCCCCOc2ccc(C(=N)N)cc2)cc1` the outcome was “inactive”. For `CCCCCCCC(OC)OC`, the outcome was “inactive”. With `FC(OC(F)(F)C(F)(F)C(F)(F)F)C(F)(F)F` (stereo not given) the outcome was “inactive”. For `CCOC(=O)CN[C@@H](C(=O)N1CC[C@H]1C(=O)NCc1ccc(/C(N)=N/O)cc1)C1CCCCC1`, the outcome was “inactive”. In the case of `CCCCCCCCCCCCCCCCCC[N+](C)(C)Cc1ccccc1`, the outcome is reported as “inactive”. In the case of `CN(C)c1ccc(C(=C2C=CC(=[N+](C)C)C=C2)c2ccccc2)cc1`, the AC50 is reported as 5.55 µM (active) and the outcome is reported as “inactive”. For `Nc1ccc(O)c(C(=O)O)c1`, the outcome was “inactive”. With `O=C(Nc1cccc([N+](=O)[O-])c1)c1cc2ccccc2cc1O` the outcome was “inactive”. With `CC1=NN(c2ccccc2)C(=O)C1` the outcome was “inactive”. In the case of `C[C@]12CC[C@@H]3c4ccc(O)cc4CC[C@H]3[C@@H]1CC[C@@H]2OC(=O)CCC1CCCC1`, the AC50 is reported as 100 µM (active). In the case of `Clc1ccc(Nc2nnc(Cc3ccncc3)c3ccccc23)cc1`, the outcome is reported as “inactive”. For `CCCCCCCCCCCCCCCC(=O)OC`, the outcome was “inactive”. For `c1cnc2c(c1)ccc1cccnc12`, the outcome was “inactive”. In the case of `O=P(O)(O)CCC(F)(F)C(F)(F)C(F)(F)C(F)(F)C(F)(F)C(F)(F)C(F)(F)C(F)(F)F`, the outcome is reported as “inactive”. For `CC[N+](CC)(CC)Cc1ccccc1`, the outcome was “inactive”. With `OCC(CO)(CBr)CBr` the outcome was “inactive”. For `Oc1ccc(Cc2ccccc2O)cc1`, the outcome was “inactive”. For `OCCN1CN(CCO)CN(CCO)C1`, the AC50 was 144 µM (active). With `O=C(NCc1ncc(C(F)(F)F)cc1Cl)c1c(Cl)cccc1Cl` the outcome was “inactive”. With `CCCCCC(C)OC(=O)COc1ccc(Cl)c2cccnc12` (stereo not given) the outcome was “inactive”. For `CC(C)C=O`, the outcome was “inactive”. In the case of `CC(C)(C)c1ccc(O)c(O)c1`, the outcome is reported as “inactive”. For `Oc1cccc2c(O)cccc12`, the outcome was “inactive”. For `CCC(=O)O`, the outcome was “inactive”. For `CCCCCCCCC(C)=O`, the outcome was “inactive”. With `NCCN` the outcome was “inactive”. For `CCC(=O)C=Cc1ccc(OC)cc1`, the outcome was “inactive”. For `CCCCCCCCCCCC[N+](C)(C)CCCCCCCCCCCC`, the outcome was “inactive”. With `Cc1cc(Cc2cc(C)cc(C(C)(C)C)c2O)c(O)c(C(C)(C)C)c1` the AC50 was 25.8 µM (active).
